The text below walks through data of PubChem BioAssay (Tox21).

Test [1] can be described thus: Nuclear factor erythroid 2-related factor 2/antioxidant responsive element (Nrf2/ARE) small molecule agonists: qHTS cell viability counter screen in human keratinocytes (AID 1919968; active = well fitted curve in the direction sought with a large enough effect in the repeat runs; an effect the other way counts as inactive or inconclusive; also: nearly all actives have a fitted effect of over 55% in size; also: potency is read from the fitted curve at half-maximal effect). The gist of the method: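 Measured as CellTiter-Fluor fluorescence, this readout tracks cytotoxicity in the same wells as the ARE-luciferase screen. HaCaT reporter cells (1,500/well) received compounds after a 5 h pre-incubation and were exposed for 23 h.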
For orientation: qHTS replaces the single test concentration by a dilution series.

A short description of test [2]: Nuclear factor erythroid 2-related factor 2/antioxidant responsive element (Nrf2/ARE) small molecule agonists: luciferase reporter gene qHTS assay in human keratinocytes (AID 1919969). Also: nearly all actives have a fitted effect of over 35% in size. Also: potency is read from the fitted curve at half-maximal effect.
The target in test [3] is KiSS-1 receptor (Homo sapiens) (UniProt Q969F8). Put plainly: Human kisspeptin (KISS1R) small molecule agonists, calcium flux assay in KISS1R-HEK293 cells (AID 1920064; active = well fitted curve in the direction sought with a large enough effect in the repeat runs; an effect the other way counts as inactive or inconclusive). In outline:
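Measures KISS1R agonism through calcium-sensitive dye fluorescence in stably transfected HEK293 cells, read for 3 min after pin-tool compound delivery; 15-point titrations in triplicate.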
Background: A change in cytosolic calcium serves as a functional read-out for many receptors and channels.

Test [4] in a line: G protein-coupled receptor (GPCR) small molecule agonists, calcium flux assay: HEK293 wild type cell line counter screen (AID 1920065). In outline: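 Readout: fluorescence at 480 nm excitation/540 nm emission, sampled at 1 s intervals for 3 min. Cells had been cultured 18 h, then dye-loaded 1 h at 37 C before compound or ATP addition.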
The nature of test [5]: p53 small molecule agonists, cell-based qHTS assay with human liver microsomes (AID 1963577).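 Also: p53 response element beta-lactamase reporter cells with liver microsomes plus NADPH.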 In outline:
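Steps: plate p53RE-bla cells, incubate 5 h at 37 C; add compound in DMSO; add microsomes (0.5 mg/mL final) and NADPH (0.5 mg/mL final); incubate 16 h at 37 C; add LiveBLAzer, 2 h RT; read fluorescence.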

Test [6] can be described thus: p53 small molecule agonists, cell-based qHTS assay with rat liver microsomes (AID 1963578). The gist of the method: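 Metabolic activation is supplied by rat liver microsomes with NADPH (each 0.5 mg/mL final). p53RE-bla cells incubate with compound 16 h at 37 C; reporter activity is measured by LiveBLAzer fluorescence.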
Test [7] can be described thus: p53 small molecule agonists, cell-based qHTS assay with human liver microsomes: qHTS cell viability counter screen (AID 1963579). Also: nearly all actives have a fitted effect of over 45% in size. In outline:
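After the 460/530 nm beta-lactamase read, CellTiter-Glo was added to the same wells and luminescence measured after 30 min at room temperature, giving viability of p53RE-bla cells treated 16 h with compounds plus microsomes and NADPH.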

Test [8] can be described thus: p53 small molecule agonists, cell-based qHTS assay with rat liver microsomes: qHTS cell viability counter screen (AID 1963580). Also: nearly all actives have a fitted effect of over 45% in size. In outline: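 Intracellular ATP, by CellTiter-Glo luminescence, defines viability. HCT-116 p53RE-bla cells, 4,000 per well, were compound-treated in the presence of rat liver microsomes and NADPH for 16 h at 37 C.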
Test [9] in a line: p53 small molecule agonists, cell-based qHTS assay: qHTS cell viability counter screen (AID 1963581). Also: nearly all actives have a fitted effect of over 45% in size. In outline:
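In the same plates used for the p53 bla reporter, HCT-116 cells given compounds for 16 h at 37 C received CellTiter-Glo; luminescence was recorded 30 min later at room temperature.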

Test [10] can be described thus: p53 small molecule agonists, cell-based qHTS assay (AID 1963582; active = well fitted activation curve with a large enough effect in the signal ratio in the repeat runs, not every such curve was filed as active; the % refers to the signal ratio). In outline:
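Compounds are pin-transferred in DMSO onto p53RE-bla cells and incubated 16 h at 37 C. The B/G FRET beta-lactamase substrate is then applied for 2 h at RT and fluorescence recorded.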

The target of test [11] is 5-hydroxytryptamine receptor 2A (Homo sapiens) (UniProt P28223). The experiment in a line: 5-hydroxytryptamine receptor 2A (HTR2A) small molecule antagonists, cell-based qHTS assay (AID 1963586). Also: nearly all actives have a fitted effect of over 45% in size. In outline: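 Antagonist-mode intracellular calcium assay: DOI (4 nM) added after 5 min compound pre-incubation at room temperature to dye-loaded HTR2A-CHO cells. Fluorescence followed for 3 min, sampled every second.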

Test [12] shares this target. Put plainly: 5-hydroxytryptamine receptor 2A (HTR2A) small molecule agonists, cell-based qHTS assay (AID 1963587). Also: nearly all actives have a fitted effect of over 30% in size. In outline:
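Kinetic calcium-flux fluorescence (2 min, 1 sec intervals) after compound addition in agonist mode. HTR2A-CHO cells were cultured 18 h, then dye-loaded 1 h at 37 C.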

Test [13] addresses Muscarinic acetylcholine receptor M1 (Homo sapiens) (UniProt P11229). Put plainly: Cholinergic receptor muscarinic 1 (CHRM1) small molecule antagonists, cell-based qHTS assay (AID 1963588). Also: nearly all actives have a fitted effect of over 40% in size. The gist of the method: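 CHRM1-CHO calcium-flux assay, antagonist mode. Cells were seeded 18 h, dye-loaded 1 h at 37 C and given compound for 5 min at RT, then acetylcholine was added at 50nM. FDSS fluorescence was read 3 min; 15 concentrations, three runs.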

Test [14] has the same target. The experiment in a line: Cholinergic receptor muscarinic 1 (CHRM1) small molecule agonists, cell-based qHTS assay (AID 1963589). Also: nearly all actives have a fitted effect of over 35% in size. In outline: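 Each compound was tested at 15 concentrations across three independent runs on dye-loaded CHO cells stably expressing human CHRM1, reading intracellular calcium fluorescence kinetically at 1 sec intervals.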
Test [15] in a line: cAMP Responsive Elements (CRE) small molecule agonists, cell-based qHTS assay (AID 1963590). The gist of the method: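 Cell line: CRE-bla HEK 293T; medium DMEM/10% dialyzed FBS/0.1 mM NEAA/1 mM pyruvate/25 mM HEPES; 3 h compound exposure; beta-lactamase FRET readout after 2 h substrate loading at RT.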
The nature of test [16]: cAMP Responsive Elements (CRE) small molecule antagonists, cell-based qHTS assay (AID 1963591; active = well fitted inhibition curve with a large enough effect in the signal ratio in the repeat runs, not every such curve was filed as active; the % refers to the signal ratio). In outline: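 Inhibition of NKH477-driven (0.25 uM final) CRE-beta-lactamase signal in HEK293T cells, 3 h compound exposure at 37 °C, detected by FRET substrate fluorescence.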
Test [17] deals with Beta-2 adrenergic receptor (Homo sapiens) (UniProt P07550). The experiment in a line: Adrenergic beta2 receptor (ADRB2) small molecule antagonists, cell-based qHTS assay (AID 1963592). Also: series mostly up to about 92 µM; nearly all actives have a fitted effect of over 50% in size. In outline: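 Cells (CHO, stable ADRB2 overexpression) incubated 18-20hr at 37C; compounds added from DMSO; agonist mix (1nM isoproterenol, 100uM IBMX, 25uM Ro-20-1724) added; 0.5hr RT; d2-cAMP and anti-cAMP-cryptate added; 1hr RT; 665/615 nm read.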

The target of test [18] is D(2) dopamine receptor (Homo sapiens) (UniProt P14416). The experiment in a line: Dopamine D2 receptor (DRD2) small molecule agonists, cell-based qHTS assay (AID 1963594). Also: nearly all actives have a fitted effect of over 35% in size. In outline: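 cAMP accumulation in DRD2-HEK293 cells measured by HTRF after 1 h detection; compounds added 10 min before NKH477 (200nM […]) forskolin-analogue stimulation, 30 min at room temperature, with Ro20-1724 present at 0.1 mM final.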

For test [19] the target is unchanged. Put plainly: Dopamine D2 receptor (DRD2) small molecule antagonists, cell-based qHTS assay (AID 1963595; active = well fitted inhibition curve with a large enough effect in the signal ratio in the repeat runs, with a control signal flat; the % refers to the signal ratio). In outline:
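HTRF cAMP read-out at 665 and 620 nm emission (340 nm excitation). Antagonist mode: compounds were tested against 12 nM quinpirole in DRD2-HEK293 cells, with 200 nM NKH477 raising cAMP and 0.1 mM Ro20-1724 blocking its breakdown.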

Test [20] addresses Beta-2 adrenergic receptor (Homo sapiens) (UniProt P07550). Put plainly: Adrenergic beta2 receptor (ADRB2) small molecule agonists, cell-based qHTS assay (AID 1963593).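 Also: CHO cells stably overexpressing human ADRB2.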 In outline: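 CHO cells stably over-expressing ADRB2 were plated overnight at 37C, then dosed with compounds plus a stimulation mix containing 100uM IBMX and 25uM Ro-20-1724 for 0.5hr at room temperature. cAMP was measured by HTRF competition, 1hr.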

SMILES strings stand for the structures. Values joined by “and” are separate entries in the source; they are usually repeats but may differ in a detail not shown here. Identical values can stand only once. Results filed as inconclusive are left out. Active and inactive are the calls of the source. Unless noted, calls follow the shape of the full dose curve.

Muscarinic acetylcholine receptor M1 (Homo sapiens), sequence (P11229 whole entry, looked up): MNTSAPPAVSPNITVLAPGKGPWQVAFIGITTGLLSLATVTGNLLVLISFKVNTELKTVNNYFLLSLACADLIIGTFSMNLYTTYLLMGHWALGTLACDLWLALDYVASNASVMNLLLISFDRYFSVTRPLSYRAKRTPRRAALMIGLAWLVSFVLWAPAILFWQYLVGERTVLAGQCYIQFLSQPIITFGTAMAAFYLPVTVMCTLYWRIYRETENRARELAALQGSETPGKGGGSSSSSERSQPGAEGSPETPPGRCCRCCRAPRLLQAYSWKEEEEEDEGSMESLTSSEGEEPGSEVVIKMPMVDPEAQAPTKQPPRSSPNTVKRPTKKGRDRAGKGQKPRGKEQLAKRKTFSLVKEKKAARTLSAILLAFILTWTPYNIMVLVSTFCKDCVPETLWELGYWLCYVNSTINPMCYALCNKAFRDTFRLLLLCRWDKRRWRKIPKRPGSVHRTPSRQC
Beta-2 adrenergic receptor (Homo sapiens), sequence (P07550 whole entry, looked up): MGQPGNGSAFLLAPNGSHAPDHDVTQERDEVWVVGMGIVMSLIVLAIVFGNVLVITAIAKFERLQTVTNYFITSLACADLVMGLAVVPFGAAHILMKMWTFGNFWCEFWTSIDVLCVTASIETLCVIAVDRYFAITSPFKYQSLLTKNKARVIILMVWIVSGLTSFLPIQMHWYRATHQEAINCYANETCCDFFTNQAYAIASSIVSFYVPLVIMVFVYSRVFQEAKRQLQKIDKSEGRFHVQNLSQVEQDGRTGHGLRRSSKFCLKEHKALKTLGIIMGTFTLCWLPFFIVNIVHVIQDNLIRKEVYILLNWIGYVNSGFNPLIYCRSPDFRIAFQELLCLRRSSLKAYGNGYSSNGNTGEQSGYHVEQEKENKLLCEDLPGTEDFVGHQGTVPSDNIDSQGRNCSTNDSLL
KiSS-1 receptor (Homo sapiens), sequence (Q969F8 whole entry, looked up): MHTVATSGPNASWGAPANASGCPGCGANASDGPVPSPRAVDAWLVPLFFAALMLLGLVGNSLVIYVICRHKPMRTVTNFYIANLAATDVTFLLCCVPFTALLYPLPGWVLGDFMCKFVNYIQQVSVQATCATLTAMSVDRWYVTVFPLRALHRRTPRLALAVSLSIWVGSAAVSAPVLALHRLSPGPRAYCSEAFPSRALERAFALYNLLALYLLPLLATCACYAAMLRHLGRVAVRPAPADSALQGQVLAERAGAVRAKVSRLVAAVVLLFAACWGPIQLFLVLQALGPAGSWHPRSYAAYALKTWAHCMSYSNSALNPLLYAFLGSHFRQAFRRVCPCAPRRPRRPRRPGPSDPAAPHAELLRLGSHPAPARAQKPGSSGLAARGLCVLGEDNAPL
D(2) dopamine receptor (Homo sapiens), sequence (P14416 whole entry, looked up): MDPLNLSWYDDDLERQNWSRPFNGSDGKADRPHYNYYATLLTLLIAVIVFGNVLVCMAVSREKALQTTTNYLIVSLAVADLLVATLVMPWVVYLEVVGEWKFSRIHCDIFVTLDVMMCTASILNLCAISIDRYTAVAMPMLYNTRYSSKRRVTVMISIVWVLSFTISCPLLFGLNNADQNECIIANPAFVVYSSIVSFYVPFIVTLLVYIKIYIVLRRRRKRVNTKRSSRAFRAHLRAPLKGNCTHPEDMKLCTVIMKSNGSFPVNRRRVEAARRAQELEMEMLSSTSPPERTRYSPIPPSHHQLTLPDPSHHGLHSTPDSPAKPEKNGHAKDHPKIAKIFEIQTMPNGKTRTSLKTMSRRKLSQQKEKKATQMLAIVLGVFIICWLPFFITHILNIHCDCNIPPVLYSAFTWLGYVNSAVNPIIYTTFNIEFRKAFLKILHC
5-hydroxytryptamine receptor 2A (Homo sapiens), sequence (P28223 whole entry, looked up): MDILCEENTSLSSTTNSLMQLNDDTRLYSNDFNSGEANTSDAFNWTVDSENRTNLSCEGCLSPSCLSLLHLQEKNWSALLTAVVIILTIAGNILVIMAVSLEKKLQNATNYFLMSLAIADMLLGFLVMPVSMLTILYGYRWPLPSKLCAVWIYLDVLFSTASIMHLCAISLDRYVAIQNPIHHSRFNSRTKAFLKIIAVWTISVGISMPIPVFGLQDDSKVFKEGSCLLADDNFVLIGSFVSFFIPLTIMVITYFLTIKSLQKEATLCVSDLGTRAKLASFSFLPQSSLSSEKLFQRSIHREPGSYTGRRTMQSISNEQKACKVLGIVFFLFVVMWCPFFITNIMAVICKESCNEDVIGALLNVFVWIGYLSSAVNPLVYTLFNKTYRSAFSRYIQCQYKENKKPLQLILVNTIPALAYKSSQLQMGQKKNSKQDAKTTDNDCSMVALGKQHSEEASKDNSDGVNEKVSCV

Regarding `O=C(CCl)CCl`, the Potency was 50.3 µM (active) and 54.5 µM (active) in [1]; 28.3 µM (active) and 27.3 µM (active) in test [2]. Besides, the Potency entry in test [3], in [4], in [5], in test [6], in [7] and in test [8] was “inactive” each time. Moreover, the Potency result in [9], in test [10], in test [11], in [12], in test [13] and in [14] was “inactive” in each case. Moreover, the Potency entry in [15], in test [16], in test [17], in [18] and in test [19] was “inactive” throughout.

With `CCCSC(=O)Cl`, the Potency entry in test [1], in test [2], in test [3], in test [4], in [5] and in test [6] was “inactive” each time. Also, the Potency entry in [7], in test [8], in test [9], in test [10], in test [13] and in test [14] was “inactive” each time. Moreover, the Potency result in [15], in test [16], in test [17], in test [20], in test [18] and in test [19] was “inactive” throughout.

In the case of `CC(C)OC(=O)Nc1cccc(Cl)c1`, the Potency entry in [1], in [2], in [3], in test [4], in test [5] and in test [6] was “inactive” throughout. Moreover, the Potency entry in [7], in test [8], in [9], in test [10], in test [11] and in [12] was “inactive” throughout. The Potency entry in test [14], in test [15], in test [17], in test [20], in [18] and in test [19] was “inactive” each time.

`CN(CCCC(=O)c1cccnc1)N=O`: the Potency result in [1], in [2], in [3], in test [4], in [5] and in [6] was “inactive” in each case. In addition, the Potency entry in test [7], in test [8], in test [9], in test [10], in test [11] and in [12] was “inactive” each time. Besides, the Potency result in test [13], in [14], in [15], in [16], in test [17] and in test [18] was “inactive” throughout. Also, in test [19], the Potency result is “inactive”.

Take `O=C([O-])c1ccccn1.O=C([O-])c1ccccn1.O=C([O-])c1ccccn1.[Cr+3]`: the Potency entry in test [1], in test [2], in test [3], in [4], in [5] and in test [6] was “inactive” in each case. The Potency result in test [7], in test [8], in test [9], in test [10], in [11] and in test [12] was “inactive” each time. Moreover, the Potency entry in test [14], in test [15], in [16], in test [17], in test [20] and in test [18] was “inactive” throughout. Further, in test [19], the Potency result was “inactive”.

For `CCC(=O)O[C@@H]1C=C2CCC3C(CCC4(C)C3CC[C@@H]4OC(=O)CC)C2CC1` (stereo partly drawn), the Potency result in [1], in test [2], in test [5], in [6], in test [7] and in test [8] was “inactive” in each case. Moreover, the Potency entry in [9], in [10], in test [11], in [12], in [13] and in test [14] was “inactive” in each case. Further, the Potency result in test [15], in test [16], in test [17], in [20], in test [18] and in [19] was “inactive” throughout.

Regarding `Nc1c(Cl)c(Cl)nc(C(=O)O)c1Cl`, the Potency entry in test [1], in [2], in test [3], in [4], in test [5] and in [6] was “inactive” throughout. Also, the Potency result in [7], in test [8], in [9], in test [10], in [11] and in test [12] was “inactive” throughout. The Potency entry in [13], in test [14], in test [16], in test [17] and in [19] was “inactive” each time.
